This is an account of results in PubChem BioAssay.

Experiment [1] is described as follows: resazurin metabolic signal in HepG2 cells – cell-based, resazurin fluorescence, 24 h, PK04 Diversity Set, profiling panel (AID 1172). The following applies: HepG2 viability, higher = more signal.
Experiment [2] is described as follows: budding yeast growth changes without added modifier – OD600, strain BY4716, 24 h, basal condition, primary screen (AID 1173). To be noted: S. cerevisiae BY4716 growth, OD600, 24 h; higher = more signal, called active from +8 up or from −8 down.
The nature of experiment [3]: viability profiling in MM1S myeloma cells – cell-based, resazurin fluorescence, basal, 24 h, PK04 Diversity Set, profiling panel (AID 1174).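 Further: MM1S multiple myeloma cell line.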 To be noted: higher = more signal, called active from +8 up or from −8 down.
Experiment [4] addresses Dihydroorotate dehydrogenase (quinone), mitochondrial (Plasmodium falciparum (isolate 3D7)) (UniProt Q08210). Description: inhibition of P. falciparum DHODH – biochemical, C-terminal His tag, absorbance 600 nm, primary screen (AID 1175).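 Further: recombinant parasite enzyme with a five histidine tag at its C terminus.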 To be noted: PfDHODH enzyme, DCIP absorbance 600 nm; higher = more signal, called active from +8 up or from −8 down.
Experiment [5] can be described thus: inhibition of PAO1 biofilm formation – strain PAO1, LB-PBS medium, absorbance 600 nm, primary screen (AID 1176). To be noted: P. aeruginosa PAO1 growth/biofilm, A600, 12 h; higher = more signal.
The nature of experiment [6]: growth modulation of vineyard yeast isolate – strain RM11-1a, OD600, basal, 24 h, primary screen (AID 1177).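 Further: cultures grown under basal conditions with no added stressor.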 To be noted: S. cerevisiae RM11-1a growth, OD600, 24 h; higher = more signal, called active from +8 up or from −8 down.
Experiment [7] can be described thus: growth of efflux-deficient E. coli DRC39 – strain DRC39, OD650, 24 h, E. coli filamentation inducers, primary screen (AID 1178).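 Further: growth measured as culture turbidity by optical density at 650 nm.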 The following applies: E. coli DRC39 acrAB, higher = more signal, called active from +8 up or from −8 down.
Experiment [8] in a line: growth of efflux-deficient E. coli DRC39 – strain DRC39, OD650, 48 h, E. coli filamentation inducers, primary screen (AID 1179).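 Further: screen aims at cell division blockers that make cells filament.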 To be noted: E. coli DRC39 delta-acrAB growth, higher = more signal, called active from +8 up or from −8 down.
A short description of experiment [9]: viability profiling in RPMI8226 myeloma cells – cell-based, resazurin fluorescence, basal, 24 h, PK04 Diversity Set, profiling panel (AID 1180).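 Further: RPMI8826 multiple myeloma cell line at 5000 cells per well.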 To be noted: higher = more signal.
In experiment [10] the target is E3 ubiquitin-protein ligase XIAP (Homo sapiens) (UniProt P98170). Description: small molecules binding XIAP protein – biophysical, small-molecule microarray, fluorescence 635 nm, primary screen (AID 1181).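 Further: score merges 667 nm emission and signal to noise over triplicate slides.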 The following applies: higher = more signal.
E3 ubiquitin-protein ligase XIAP (Homo sapiens), sequence (P98170 whole entry, looked up, the tested form may be a part): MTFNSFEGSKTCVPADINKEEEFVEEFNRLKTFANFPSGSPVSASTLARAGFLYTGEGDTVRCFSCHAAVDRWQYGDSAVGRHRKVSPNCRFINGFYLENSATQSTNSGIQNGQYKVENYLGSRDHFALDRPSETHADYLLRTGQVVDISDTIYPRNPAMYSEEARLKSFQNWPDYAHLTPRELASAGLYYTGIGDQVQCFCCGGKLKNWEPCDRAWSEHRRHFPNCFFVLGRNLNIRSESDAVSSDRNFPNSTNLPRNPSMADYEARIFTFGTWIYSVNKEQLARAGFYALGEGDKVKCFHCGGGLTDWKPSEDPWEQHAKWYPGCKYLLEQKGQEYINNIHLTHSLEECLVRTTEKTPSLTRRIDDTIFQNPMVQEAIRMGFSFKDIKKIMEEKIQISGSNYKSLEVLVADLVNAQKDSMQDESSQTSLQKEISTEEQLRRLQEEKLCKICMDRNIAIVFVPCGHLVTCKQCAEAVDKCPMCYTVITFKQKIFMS
Experiment [11] deals with XIP peptide (Xip251-270) binding. As to the kind of experiment: XIP fragment 251-270 binding compounds – biochemical, small-molecule microarray, fluorescence 635/667 nm, 0.1 µg/mL protein, primary screen (AID 1182). The following applies: fluorescent protein binding, 635 nm, higher = more signal, called active from +8 up or from −8 down.
In another experiment the test system is XIP peptide (Xip251-270). As to the kind of experiment: compounds binding XIP fragment 251-270 – biochemical, small-molecule microarray, fluorescence 635/667 nm, 0.5 µg/mL protein, primary screen (AID 1183). The following applies: fluorescence 635 nm, higher = more signal.
Experiment [12] in a line: blood-stage malaria parasite viability loss – strain 3D7, DAPI fluorescence, 100 nL, primary screen (AID 1184).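 Further: parasites grown inside human red blood cells in medium with human serum.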 To be noted: P. falciparum 3D7 growth, 3 d, higher = more signal.
Experiment [13] deals with Homeobox protein Hox-A13 (Mus musculus) (UniProt Q62424). As to the kind of experiment: disruptors of Hoxa13 oligonucleotide interaction – biochemical, fluorescence polarization, labeled oligonucleotide, primary screen (AID 1185). To be noted: Hoxa13:DNA binding, 15 min, higher = more signal, called active from +8 up or from −8 down. On the technique in general: Polarisation of emitted light reports the rotation of a fluorescent probe.
Homeobox protein Hox-A13 (Mus musculus), sequence (Q62424 whole entry, looked up): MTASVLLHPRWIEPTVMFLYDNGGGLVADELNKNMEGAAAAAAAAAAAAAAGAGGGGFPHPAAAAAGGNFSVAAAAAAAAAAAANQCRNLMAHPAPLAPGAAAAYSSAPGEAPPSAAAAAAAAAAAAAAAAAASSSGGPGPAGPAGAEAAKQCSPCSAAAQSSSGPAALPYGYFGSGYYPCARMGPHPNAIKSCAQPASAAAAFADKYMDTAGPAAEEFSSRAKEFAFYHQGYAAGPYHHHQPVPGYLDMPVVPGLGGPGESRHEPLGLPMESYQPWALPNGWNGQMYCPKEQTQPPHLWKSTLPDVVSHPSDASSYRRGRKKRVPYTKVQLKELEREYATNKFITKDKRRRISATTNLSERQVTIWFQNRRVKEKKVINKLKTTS

The nature of experiment [14]: blockers of DNA damage checkpoint Chk1 activation – imaging, HeLa, hydroxyurea, phospho-Chk1 antibody, percent positive cells, primary screen (AID 1186). To be noted: hydroxyurea-induced phospho-Chk1 immunofluorescence imaging, higher = more signal.
Experiment [15] in a line: blockers of DNA damage checkpoint Chk1 activation – imaging, HeLa, hydroxyurea, phospho-Chk1 nuclear intensity, primary screen (AID 1187). To be noted: hydroxyurea-induced phospho-Chk1 immunofluorescence imaging, higher = more signal.

Calls of active or inactive are those of the source. Unless noted, how the calls were made is not given here.

Dihydroorotate dehydrogenase (quinone), mitochondrial (Plasmodium falciparum (isolate 3D7)), sequence (Q08210 whole entry, looked up): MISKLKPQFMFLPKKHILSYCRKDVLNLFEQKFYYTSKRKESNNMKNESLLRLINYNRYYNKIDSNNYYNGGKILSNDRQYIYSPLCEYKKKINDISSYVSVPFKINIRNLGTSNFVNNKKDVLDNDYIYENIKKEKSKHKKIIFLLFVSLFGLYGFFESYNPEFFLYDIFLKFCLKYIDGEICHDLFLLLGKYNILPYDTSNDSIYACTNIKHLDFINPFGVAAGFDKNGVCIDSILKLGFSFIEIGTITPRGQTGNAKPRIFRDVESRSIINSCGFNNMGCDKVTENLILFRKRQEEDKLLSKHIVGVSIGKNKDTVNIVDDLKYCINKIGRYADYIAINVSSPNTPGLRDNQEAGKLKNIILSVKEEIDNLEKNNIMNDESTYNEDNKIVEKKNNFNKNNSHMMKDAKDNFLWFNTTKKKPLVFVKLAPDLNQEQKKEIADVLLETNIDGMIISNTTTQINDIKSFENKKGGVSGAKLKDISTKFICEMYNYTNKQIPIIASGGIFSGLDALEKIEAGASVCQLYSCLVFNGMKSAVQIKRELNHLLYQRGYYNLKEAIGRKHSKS

For `C=C(CCCC)/C(=C/C[C@@H](OC(C)=O)c1ccc(CO)o1)c1cnc2ccccc2c1`, the z-score in experiment [1] was -1.53; in [2], -0.293 (inactive); in experiment [3] it was -0.291 (inactive); in experiment [5], 0.0022 (inactive); in [6], 0.324 (inactive); in [7], -1.1 (inactive). Also, the z-score in [8] is -0.856 (inactive); in experiment [9] it was -0.521; in [12] it was -1.38; in [13] it was -4.99 (inactive); in [14], 0.196 (inactive); in experiment [15] it was -0.109 (inactive). In addition, the composite z-score in experiment [4] was -6.85 (inactive); in [10] it was 0.1; in experiment [11], 0.714 (inactive); with XIP peptide (Xip251-270) it was 0.811.
Consider `COC(=O)C(CC#Cc1ccc2c(c1)[C@]1(C(=O)N2)[C@H](c2ccccc2OCCO)N2[C@H](c3ccccc3)[C@H](c3ccccc3)OC(=O)[C@H]2[C@@H]1C(=O)N1CCc2cc(OC)c(OC)cc2C1)C(=O)OC`, for which the z-score in experiment [1] was 0.0231; in [2], 1.07 (inactive); in experiment [3] it was -1.07 (inactive); in experiment [5], 2.83 (inactive); in experiment [6] it was 1.79 (inactive); in [7], 0.021 (inactive). Also, the z-score was 0.761 (inactive) in [8]; -0.918 in experiment [9]; -2.19 in experiment [12]; 3.17 (inactive) in [13]; -0.0586 (inactive) in experiment [14]; -0.139 (inactive) in experiment [15]. The composite z-score in [4] is -0.653 (inactive); in experiment [10], 0.132; in experiment [11], -0.19 (inactive); in the experiment on XIP peptide (Xip251-270) it was 0.621.
Regarding `O=C1C=C(c2ccccc2)C(=O)C2=C1CC([C@H]1Oc3ccccc3S(=O)(=O)N3CCC[C@@H]13)=CC2`, the z-score in [1] is 0.203; in experiment [2], -3.37 (inactive); in experiment [3] it was -7.16 (inactive); in [5], -0.0461 (inactive); in [6], -0.926 (inactive); in experiment [7], 0.0769 (inactive). In addition, the z-score in experiment [8] is -0.807 (inactive); in experiment [9], -4.88; in experiment [12] it was -3.16; in experiment [13] it was -3.85 (inactive); in [14], 0.079 (inactive); in [15] it was 0.334 (inactive). In addition, the composite z-score was -1.54 (inactive) in [4], -0.127 in [10], -0.0015 (inactive) in experiment [11] and -0.0733 in the experiment on XIP peptide (Xip251-270).
Consider `[N-]=[N+]=Nc1ccccc1[C@@H]1OC(c2ccc(OCCCO)cc2)=N[C@]1(CCS(=O)(=O)c1ccccc1)C(=O)NCC(O)CO` (stereo not given in full), for which the z-score in experiment [1] is 0.396; in [2], 0.143 (inactive); in [3], 0.321 (inactive); in experiment [5] it was 0.317 (inactive); in experiment [6], 0.777 (inactive); in [7] it was 0.125 (inactive). Also, the z-score in [8] is 0.638 (inactive); in experiment [9], -0.315; in [12], -2.21; in [13], -3.99 (inactive); in [14], 0.0401 (inactive); in [15] it was 0.225 (inactive). Also, the composite z-score in [4] was 0.612 (inactive); in experiment [10], -0.201; in [11], 0.0574 (inactive); with XIP peptide (Xip251-270), 0.947.
For the compound `CCOC(=O)C[C@H]1[C@H](OC(=O)Cc2ccc3c(c2)OCO3)[C@@H](NC(=O)c2ccc3ccccc3n2)c2cc(OCCCO)ccc2N1C(=O)Cc1ccc(OC)cc1`, the z-score in [1] was 1.14; in experiment [2], -1.17 (inactive); in experiment [3], -0.175 (inactive); in [5], 0.477 (inactive); in [6] it was -0.925 (inactive); in [7], 1.12 (inactive). The z-score was 1.6 (inactive) in [8]; 0.29 in experiment [9]; -2.57 in [12]; -1.86 (inactive) in [13]; -0.192 (inactive) in experiment [14]; 0.225 (inactive) in experiment [15]. Besides, the composite z-score in [4] is -1.55 (inactive); in experiment [10], -0.232; in experiment [11], 0.322 (inactive); in the experiment on XIP peptide (Xip251-270), 0.401.
Consider `CC1CC/C=C\[C@H]2OC34C=CCN(Cn5nnc6ccccc65)C(=O)[C@H]3N(CCCCCCO)C(=O)[C@@H]4C2C(=O)O1` (stereo not given in full), for which the z-score is 0.535 in experiment [1]; -0.705 (inactive) in experiment [2]; 0.501 (inactive) in [3]; 0.137 (inactive) in experiment [5]; 0.85 (inactive) in experiment [6]; 0.816 (inactive) in [7]. Besides, the z-score in [8] is 0.703 (inactive); in [9], 1.16; in experiment [12], 0.21; in experiment [13] it was -3.02 (inactive); in experiment [14], -0.481 (inactive); in experiment [15] it was -0.521 (inactive). Further, the composite z-score in experiment [4] is -0.374 (inactive); in experiment [10] it was -0.244; in [11] it was 0.0152 (inactive); in the experiment on XIP peptide (Xip251-270), 0.217.
As to `COc1ccc([Si](C)(C)[C@@H]2[C@@H](CC(=O)N3Cc4ccccc4C[C@H]3CO)O[C@]3(C(=O)N(Cc4ccc(N5CCOC5=O)cc4)c4ccccc43)[C@H]2C)cc1`, the z-score in experiment [1] was -0.231; in [2], -0.678 (inactive); in [3], -1.49 (inactive); in [5], 1.18 (inactive); in experiment [6], 0.455 (inactive); in [7], 0.868 (inactive). The z-score in [8] was 0.465 (inactive); in experiment [9], -0.504; in experiment [12], -1.82; in [13], -1.43 (inactive); in experiment [14], -0.262 (inactive); in [15], -0.106 (inactive). In addition, the composite z-score in [4] was -0.836 (inactive); in experiment [10], 0.0049; in experiment [11], 2.28 (inactive); in the experiment on XIP peptide (Xip251-270), 0.83.
For `CC(C)N1C(=O)C[C@@](C(=O)NCCN2CCOCC2)(c2ccc([N+](=O)[O-])cc2)[C@H]1c1ccc(CO)cc1`, the z-score in experiment [1] was 1.68; in [2] it was -1.39 (inactive); in experiment [3], 0.795 (inactive); in experiment [5] it was -0.838 (inactive); in experiment [6], -0.291 (inactive); in experiment [7], 0.0506 (inactive). The z-score in [8] was 0.445 (inactive); in [9] it was 1.23; in [12], 0.289; in [13], -2.52 (inactive); in experiment [14], 0.159 (inactive); in [15], 0.451 (inactive). The composite z-score in experiment [4] was -0.1 (inactive); in experiment [10] it was -0.0747; in experiment [11], 0.534 (inactive); in the experiment on XIP peptide (Xip251-270) it was 0.634.
On to `COC(=O)[C@]1(CCC(=O)OC(C)(C)C)N=C(c2ccc(OCCCO)cc2)O[C@@H]1c1ccccc1N=[N+]=[N-]`, for which the z-score in experiment [1] is -0.223; in experiment [2], 0.887 (inactive); in experiment [3] it was -2.56 (inactive); in experiment [5] it was 1.31 (inactive); in experiment [6] it was 2.29 (inactive); in experiment [7] it was 0.844 (inactive). For the same compound, the z-score was 0.182 (inactive) in experiment [8]; -2.15 in experiment [9]; -1.98 in [12]; -2.21 (inactive) in experiment [13]; 0.0989 (inactive) in experiment [14]; 0.562 (inactive) in [15]. In addition, the composite z-score in [4] was 0.878 (inactive); in [10], 0.0037; in experiment [11], -0.194 (inactive); in the experiment with XIP peptide (Xip251-270), 0.633.
As for `COCCOC(=O)N1C(=O)[C@@]2(c3cc(C#CCC(C(=O)OC)C(=O)OC)ccc31)[C@H](C(N)=O)[C@H]1C(=O)O[C@H](c3ccccc3)[C@H](c3ccccc3)N1[C@@H]2c1ccc(O)cc1`, the z-score in experiment [1] was -0.0776; in experiment [2] it was 2.28 (inactive); in [3], -2.92 (inactive); in experiment [5] it was 6.87 (inactive); in [6] it was 3.96 (inactive); in [7], 0.714 (inactive). Besides, the z-score is 0.537 (inactive) in experiment [8]; -4.48 in experiment [9]; -2.1 in [12]; 0.218 (inactive) in [13]; -0.0553 (inactive) in experiment [14]; 0.0543 (inactive) in [15]. The composite z-score in experiment [4] is -0.667 (inactive); in experiment [10] it was 0.0727; in experiment [11], 0.896 (inactive); in the experiment with XIP peptide (Xip251-270), 0.77.
